The record followed here is PubChem BioAssay (NCI).

Compounds without any hit were thinned out: in the full panel of roughly 83,000, 20% have a hit.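 How to read the values: 0–100, growth inhibition (40 = 60% inhibited); 0, no net growth; -100 to 0, cell death (-40 = 40% of starting cells died; -100 = all dead).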 A number with no mark means an inactive call. Calls of active or inactive are those of the source. The calls were made as follows: active = growth percent below 10; inactive = the rest.

The subject of the first experiment is HCT-116 colon. Kind of experiment: NCI-60 one-dose screen, 48 h (100 = growth as untreated, 0 = no growth, -100 = all killed). The note with it: 10 µM.
Regarding `CC(C)(C)c1ccc(S(=O)(=O)Oc2ccc(NC(=O)C3CCCCC3)cc2)cc1`, the growth was 30.8%.
As to `OCCn1cccn1`, the growth is 110%.
`O=C(/C=C/C=C/c1c(C2CC2)nc2ccccc2c1-c1ccc(F)cc1)c1cccs1`: the growth is -32.6% (active).
The same measure, in the same setting: the value for `NS(=O)(=O)c1ccc(N2N=C(c3ccccc3)CCC2=O)cc1` was 86.8%; that for `COc1cc(C2C(C#N)=C(N)Oc3cc(O)ccc32)cc(OC)c1OC` (stereo not given) was 17.8%; that for `CC(C)N(CCOc1ccc(-c2nc3sccn3c2-c2ccnc(S(C)(=O)=O)n2)cc1)C(C)C` was 61.5%.
Same read-out and setting: the same measure for `CCCCCCCCCCCCCCCCCC[n+]1ccc2c(C)c3c(c(C)c2c1)c1cc(O)ccc1n3CC`: 7.88% (active); for `CC(C)c1cc(N=O)cc(C(C)C)c1O`: 110%; for `NS(=O)(=O)Oc1ccc2c(ccn2C(=O)C23CC4CC(CC(C4)C2)C3)c1`: 102%.
Still for that read-out and setting: the same measure for `COc1cc(-c2nn(-c3cccc(NC(=O)NCCNC(=O)c4ccccc4)c3)cc2-c2ccncc2)ccc1Cl`: 3.85% (active).
In the case of `CCOC(=O)N/N=C/c1ccc(OC)c(OC)c1`, the growth is 102%.
Still for that read-out and setting: the same measure for `CC(C)Cc1ccc([C@H](C)C(=O)O)cc1`: 103%.
Same read-out and setting: the value for `CCc1ccc(C2=NN(c3ccc(S(C)(=O)=O)cc3)C(=O)CC2)cc1` was 15.7%; that for `CN1CCc2c(sc3nc4n(-c5ccc(Cl)cc5)c(=O)[nH]n4c(=O)c23)C1` was 89.1%.
Consider `CC(C)(C)OC(=O)N1CCc2c(sc3ncnc(N/N=C/c4cccc5ccccc45)c23)C1`, for which the growth is 10.5%.
The same measure, in the same setting: the same measure for `COc1ccccc1-n1c(-c2csc(NC(C)=O)n2)n[nH]c1=S`: 100%; for `CCCCC1(O)CCCCC1`: 102%; for `CNS(=O)(=O)Oc1ccc(-c2sc3cc(OS(=O)(=O)NC)ccc3c2C(=O)c2ccc(OCCN3CCCCC3)cc2)cc1`: 33.4%.
On the same count and under the same terms, the value for `CCOC(=O)C1C(C(=O)OCC)C2C(=O)C3C(C(=O)OCC)C(C(=O)OCC)C3C(=O)C12` (stereo not given) was 104%; that for `C[C@]12CC[C@@H]3c4ccc(O)cc4CC[C@H]3[C@@H]1CC[C@@H]2NS(=O)(=O)c1ccc(C(F)(F)F)cc1` was 18.5%.
Same read-out and setting: the value for `COc1cc2cc(Oc3ccc(NC(=O)Nc4ccc(Cl)c(Cl)c4)cc3)c(C)nc2cc1OC` was 10.5%.
Turning to `Cc1c(C(N)=O)sc2c1c(=O)n(Cc1ccccc1)c1nnc(-c3ccc(Br)cc3)n21`, the growth is 12.4%.
The same measure, in the same setting: the value for `O=C(NCCCNS(=O)(=O)c1ccc(Cl)cc1)Nc1ccc(-n2cc(-c3ccncc3)c(-c3ccc(Cl)c(O)c3)n2)cc1` was 16.2%; that for `CNC(=O)c1cc(Oc2ccc3c(c2)sc2nc(-c4ccc(N)cc4)cn23)ccn1` was 6.01% (active).
Same read-out and setting: the same measure for `O=C1CSC(=S)N1/N=C/c1ccc(Cl)s1`: 107%.
Consider `COc1ccc(-c2cc(-c3ccc(Cl)cc3)nc(SCCCC(=O)NO)n2)cc1`, for which the growth was 8.41% (active).
Same read-out and setting: the value for `COc1ccc(-c2nn(-c3cccc(Cl)c3)cc2-c2cc(-c3ccccc3)nc(N)n2)cc1` was 5.52% (active); that for `O=[N+]([O-])c1cccc(/C=N/NC(=S)NC23CC4CC(CC(C4)C2)C3)c1` was 61.1%; that for `O=C1c2c(c3c4ccccc4n(CCCCCCN4CCOCC4)c3c3[nH]c4ccccc4c23)C(=O)N1O` was -16% (active).
Still for that read-out and setting: the same measure for `Nc1cc(-c2ccncc2)c[nH]c1=O`: 97.1%; for `COc1cc(-c2nn(-c3ccc(NC(=O)NCCCNC(=O)c4ccccc4)cc3)cc2-c2ccncc2)ccc1Cl`: 9.58% (active).
Still for that read-out and setting: the same measure for `C=CCn1c(SCC(=O)Nc2ccc(C(=O)/C=C/c3cc(OC)c(OC)c(OC)c3)cc2)nnc1-c1cc(-c2ccc(Cl)cc2)nc2ccccc12`: 50%.
As to `CCCCCOC(=O)Nc1nc(=O)n(C2O[C@H](C)[C@@H](O)[C@H]2O)cc1F` (stereo not given in full), the growth was 101%.
On the same count and under the same terms, the same measure for `COc1ccc2c(c1)OC(N)=C(C#N)C2c1cc(OC)c(OC)c(OC)c1` (stereo not given): 3.4% (active).
Consider `CC(C)(C)OC(=O)N1CCc2c(sc3ncnc(N/N=C/c4ccccc4Br)c23)C1`, for which the growth was 41.6%.
Same read-out and setting: the value for `Cc1cc(CCNC=O)c(C)c2c1sc1ccccc12` was 94%; that for `Nc1ccn(Cc2nnc(CCC(=O)c3nc4ccccc4[nH]3)o2)c(=O)n1` was 63.8%.
On the same count and under the same terms, the same measure for `CNC(=O)c1cc(Oc2ccc3c(c2)sc2nc(-c4ccc(NC(=O)Nc5ccc(Cl)c(C(F)(F)F)c5)cc4)cn23)ccn1`: 73.2%; for `COc1ccc(/C=C/C(=O)C(=O)/C=C/c2ccc(OC)c(OC)c2)cc1OC`: -74.8% (active).
Same read-out and setting: the value for `COc1ccc(C(c2ccc(OCCN(C)C)cc2)c2cc3ccccc3c3ccccc23)cc1` (stereo not given) was -75% (active).

In a further experiment the test system is HCC-2998 colon. The experiment is described as above. The note with it: 10 µM.
For `CC(C)(C)c1ccc(S(=O)(=O)Oc2ccc(NC(=O)C3CCCCC3)cc2)cc1`, the growth is 51.8%.
On the same count and under the same terms, the same measure for `OCCn1cccn1`: 97.1%.
Same read-out and setting: the value for `O=C(/C=C/C=C/c1c(C2CC2)nc2ccccc2c1-c1ccc(F)cc1)c1cccs1` was -12.9% (active).
Same read-out and setting: the same measure for `NS(=O)(=O)c1ccc(N2N=C(c3ccccc3)CCC2=O)cc1`: 97%; for `COc1cc(C2C(C#N)=C(N)Oc3cc(O)ccc32)cc(OC)c1OC` (stereo not given): 27.6%; for `CC(C)N(CCOc1ccc(-c2nc3sccn3c2-c2ccnc(S(C)(=O)=O)n2)cc1)C(C)C`: 88%.
`CCCCCCCCCCCCCCCCCC[n+]1ccc2c(C)c3c(c(C)c2c1)c1cc(O)ccc1n3CC`: the growth is 31.5%.
Same read-out and setting: the value for `CC(C)c1cc(N=O)cc(C(C)C)c1O` was 104%; that for `NS(=O)(=O)Oc1ccc2c(ccn2C(=O)C23CC4CC(CC(C4)C2)C3)c1` was 101%.
On the same count and under the same terms, the same measure for `COc1cc(-c2nn(-c3cccc(NC(=O)NCCNC(=O)c4ccccc4)c3)cc2-c2ccncc2)ccc1Cl`: 31.3%; for `CCOC(=O)N/N=C/c1ccc(OC)c(OC)c1`: 114%.
Consider `CC(C)Cc1ccc([C@H](C)C(=O)O)cc1`, for which the growth is 108%.
As for `CCc1ccc(C2=NN(c3ccc(S(C)(=O)=O)cc3)C(=O)CC2)cc1`, the growth is 46.6%.
Same read-out and setting: the same measure for `CN1CCc2c(sc3nc4n(-c5ccc(Cl)cc5)c(=O)[nH]n4c(=O)c23)C1`: 102%; for `CC(C)(C)OC(=O)N1CCc2c(sc3ncnc(N/N=C/c4cccc5ccccc45)c23)C1`: 37.1%.
Still for that read-out and setting: the value for `COc1ccccc1-n1c(-c2csc(NC(C)=O)n2)n[nH]c1=S` was 101%; that for `CCCCC1(O)CCCCC1` was 103%.
The same measure, in the same setting: the same measure for `CNS(=O)(=O)Oc1ccc(-c2sc3cc(OS(=O)(=O)NC)ccc3c2C(=O)c2ccc(OCCN3CCCCC3)cc2)cc1`: 93.8%; for `CCOC(=O)C1C(C(=O)OCC)C2C(=O)C3C(C(=O)OCC)C(C(=O)OCC)C3C(=O)C12` (stereo not given): 107%; for `C[C@]12CC[C@@H]3c4ccc(O)cc4CC[C@H]3[C@@H]1CC[C@@H]2NS(=O)(=O)c1ccc(C(F)(F)F)cc1`: 60.4%.
In the case of `COc1cc2cc(Oc3ccc(NC(=O)Nc4ccc(Cl)c(Cl)c4)cc3)c(C)nc2cc1OC`, the growth is 37.6%.
The same measure, in the same setting: the value for `Cc1c(C(N)=O)sc2c1c(=O)n(Cc1ccccc1)c1nnc(-c3ccc(Br)cc3)n21` was 25%.
The same measure, in the same setting: the value for `O=C(NCCCNS(=O)(=O)c1ccc(Cl)cc1)Nc1ccc(-n2cc(-c3ccncc3)c(-c3ccc(Cl)c(O)c3)n2)cc1` was 57.9%; that for `CNC(=O)c1cc(Oc2ccc3c(c2)sc2nc(-c4ccc(N)cc4)cn23)ccn1` was 20.9%.
Same read-out and setting: the same measure for `O=C1CSC(=S)N1/N=C/c1ccc(Cl)s1`: 99.8%; for `COc1ccc(-c2cc(-c3ccc(Cl)cc3)nc(SCCCC(=O)NO)n2)cc1`: -10% (active); for `COc1ccc(-c2nn(-c3cccc(Cl)c3)cc2-c2cc(-c3ccccc3)nc(N)n2)cc1`: 21.9%.
For the compound `O=[N+]([O-])c1cccc(/C=N/NC(=S)NC23CC4CC(CC(C4)C2)C3)c1`, the growth is 103%.
Still for that read-out and setting: the same measure for `O=C1c2c(c3c4ccccc4n(CCCCCCN4CCOCC4)c3c3[nH]c4ccccc4c23)C(=O)N1O`: 87.8%.
As for `Nc1cc(-c2ccncc2)c[nH]c1=O`, the growth is 116%.
Same read-out and setting: the same measure for `COc1cc(-c2nn(-c3ccc(NC(=O)NCCCNC(=O)c4ccccc4)cc3)cc2-c2ccncc2)ccc1Cl`: 32%; for `C=CCn1c(SCC(=O)Nc2ccc(C(=O)/C=C/c3cc(OC)c(OC)c(OC)c3)cc2)nnc1-c1cc(-c2ccc(Cl)cc2)nc2ccccc12`: 103%; for `CCCCCOC(=O)Nc1nc(=O)n(C2O[C@H](C)[C@@H](O)[C@H]2O)cc1F` (stereo not given in full): 101%.
The same measure, in the same setting: the value for `COc1ccc2c(c1)OC(N)=C(C#N)C2c1cc(OC)c(OC)c(OC)c1` (stereo not given) was 15%.
The same measure, in the same setting: the value for `CC(C)(C)OC(=O)N1CCc2c(sc3ncnc(N/N=C/c4ccccc4Br)c23)C1` was 92.3%; that for `Cc1cc(CCNC=O)c(C)c2c1sc1ccccc12` was 104%.
With `Nc1ccn(Cc2nnc(CCC(=O)c3nc4ccccc4[nH]3)o2)c(=O)n1`, the growth is 79.8%.
The same measure, in the same setting: the value for `CNC(=O)c1cc(Oc2ccc3c(c2)sc2nc(-c4ccc(NC(=O)Nc5ccc(Cl)c(C(F)(F)F)c5)cc4)cn23)ccn1` was 102%.
On the same count and under the same terms, the same measure for `COc1ccc(/C=C/C(=O)C(=O)/C=C/c2ccc(OC)c(OC)c2)cc1OC`: 21.9%.
Still for that read-out and setting: the value for `COc1ccc(C(c2ccc(OCCN(C)C)cc2)c2cc3ccccc3c3ccccc23)cc1` (stereo not given) was -19.7% (active).
